A selection: hits, their analogues and other compounds. The true share with any hit is near 18%.
DT40 TDP1 CPT: growth inhibition of DT40 Tdp1-/-;hTDP1 cells with camptothecin (screen for TDP1 inhibitors) | chicken DT40 Tdp1-/-;hTDP1 cells + 20 nM CPT, ATP luminescence, 48 h | Potency, µM (doses to about 46.2 µM), for the others: at the top dose activity change, negative = growth inhibition, actives largely listed as inhibitors | hit rate 12% among 420,000 | AID 686979; note: potency is the fitted concentration of half-maximal effect; % is set by controls: 0 for no effect and ±100 for the full control effect; nearly all actives have a fitted effect of over 55% in size
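Cell growth measured by CellTiter-Glo luminescence after a minimum 48 h, 37 C compound exposure with 20 nM CPT in Tdp1-knockout DT40 cells stably expressing hTDP1, seeded 400/well; qHTS titration format.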
TDP1 cell noCPT: qHTS for Inhibitors of human tyrosyl-DNA phosphodiesterase 1 (TDP1): qHTS in cells in absence of CPT; DT40 Tdp1-/- hTDP1 cells, no CPT, ATP luminescence, 48 h; Potency, µM (doses to about 46.2 µM), without a hit: top-dose activity change, negative = growth inhibition, usual class: inhibitors; hit rate 15% among 420,000; AID 686978, 2013; note: potency is the fitted concentration of half-maximal effect; % is set by controls: 0 for no effect and ±100 for the full control effect; nearly all actives have a fitted effect of over 55% in size
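Luminescent ATP content (CellTiter-Glo) served as the growth readout. Knockout chicken DT40 cells expressing human TDP1 were exposed to compounds without camptothecin for a minimum 48 hr at 37 °C.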
IL1B secr inh: blocks inflammasome-driven IL-1 beta release | THP-1 LPS/ATP IL-1B secretion, AlphaLISA, 16 h; stronger effect = lower value | activity change, % at 57.5 µM | hit rate 4.7% among 360,000 | AID 743279; in the data active = activity change below about -50%; inconclusive = mostly about -30% to -49%; note: % is set by controls: 0 for no effect and ±100 for the full control effect
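Secreted IL-1B measured by AlphaLISA bead assay after 16 h compound exposure of THP-1 cells; compounds (final up to 57.5 uM) added 1 h before LPS (250 ng/mL) and ATP (1.25 mM) stimulation; lower signal means less secretion.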
TDP1 inh: TDP1 (human) enzyme inhibition. recombinant TDP1, AlphaScreen DNA substrate cleavage. hit rate 0.28% among 350,000. Q9NUW8. Potency, µM (highest dose often 130 µM), without a hit: at the top dose activity change, negative = inhibition, actives largely listed as inhibitors. AID 485290; note: potency is the fitted concentration of half-maximal effect; % is set by controls: 0 for no effect and ±100 for the full control effect; nearly all actives have a fitted effect of over 40% in size
Target sequence (Q9NUW8 whole entry, looked up): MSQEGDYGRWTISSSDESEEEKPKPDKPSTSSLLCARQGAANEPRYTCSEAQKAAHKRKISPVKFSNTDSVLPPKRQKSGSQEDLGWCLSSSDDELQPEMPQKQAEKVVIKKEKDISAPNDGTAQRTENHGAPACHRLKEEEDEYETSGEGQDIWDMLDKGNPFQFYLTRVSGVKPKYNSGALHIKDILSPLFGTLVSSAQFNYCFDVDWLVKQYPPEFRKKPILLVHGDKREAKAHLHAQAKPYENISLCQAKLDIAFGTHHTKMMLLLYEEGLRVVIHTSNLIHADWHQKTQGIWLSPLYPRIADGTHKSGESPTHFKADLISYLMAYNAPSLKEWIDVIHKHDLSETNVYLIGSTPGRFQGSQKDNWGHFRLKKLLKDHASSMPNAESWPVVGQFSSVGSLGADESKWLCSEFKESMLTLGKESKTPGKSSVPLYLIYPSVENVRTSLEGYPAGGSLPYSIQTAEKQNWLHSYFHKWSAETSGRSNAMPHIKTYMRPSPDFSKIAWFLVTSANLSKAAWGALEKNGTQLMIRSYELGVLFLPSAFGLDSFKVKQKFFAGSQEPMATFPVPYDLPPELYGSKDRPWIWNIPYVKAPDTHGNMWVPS
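Compounds were preincubated with Tdp1 (1 nM final) for 15 min at room temperature before substrate (15 nM final) started a 5 min reaction; beads (10 ug/ml final) were then added for 10 min before AlphaScreen detection.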
TGFb SMAD3 inh: blocks TGF-b signaling. HepG2 CAGA-GFP TGF-b/SMAD3 reporter, GFP fluorescence, 18 h; TGF-beta stimulated, 500 pg/mL final. Potency, µM (top dose mostly 46.1 µM), inactives show at the highest dose activity, negative = inhibition, actives largely listed as inhibitors. hit rate 1.2% among 410,000. AID 588855; note: potency is the fitted concentration of half-maximal effect; % is set by controls: 0 for no effect and ±100 for the full control effect; nearly all actives have a fitted effect of over 65% in size
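Inhibition of TGF-beta-driven CAGA-GFP reporter expression in HEPG2 cells is measured by cellular GFP fluorescence after 18 h stimulation with 500 pg/mL recombinant TGF-beta in 1% FBS medium at 37 degrees C.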
HepG2 tox: counter-screen for TGF-b inhibitors: cytotoxicity in HepG2 cells. HepG2 CAGA-GFP viability, ATP luminescence, 18 h. Potency, µM (highest dose often 46.1 µM), inactives show at the top dose activity change, negative = cytotoxicity, most hits filed as cytotoxic. hit rate 0.76% among 410,000; note: potency is the fitted concentration of half-maximal effect
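HepG2 CAGA-GFP cells (1000/well, DMEM with 1% FBS) received compound, then TGF-beta at 500 pg/mL final, and were incubated 18 hours at 37 degrees C. Viability was read by CellTiter-Glo luminescence. Media-only wells were set as complete cell-killing and DMSO as no toxicity.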
* = called active by the depositor; ! = not confirmed by another sample. Unless noted, calls come from the whole dose curve; as a rule, active = well fitted curve in the direction sought with a large enough effect; inconclusive = small, poorly fitted or top-dose-only effect, or another doubt; inactive = no such curve, though single readings can be large; an effect the other way counts as inactive or inconclusive.

What do the screens show for `C/C(=N\NC(=O)COc1ccc(C#N)cc1)c1ccccc1OC(F)F`?
DT40 TDP1 CPT: -21%; TDP1 cell noCPT: inconclusive; IL1B secr inh: -1; TDP1 inh: 8%; TGFb SMAD3 inh: -3%; HepG2 tox: 5%

Results for C=CCOc1c(Br)cc(CNc2ccc(NC(=O)C(C)C)c(OC)c2)cc1OC ?
DT40 TDP1 CPT: inconclusive; TDP1 cell noCPT: 18µM*; IL1B secr inh: -3; TDP1 inh: 8%; TGFb SMAD3 inh: -29%; HepG2 tox: -28%

Results for CC(C)c1ccccc1NC(=O)CNC(C)c1ccc(F)cc1 (centres undefined) ?
DT40 TDP1 CPT: -26%; TDP1 cell noCPT: -17%; IL1B secr inh: -21; TDP1 inh: 8%; TGFb SMAD3 inh: 3%; HepG2 tox: 0%

How did CCCCNc1nc(C#N)nc(Nc2ccccc2)n1 do in these assays?
TDP1 inh: 6%

What do the screens show for `CCN(C(=O)CSc1nc2ccccc2n1Cc1cc(C)ccc1C)c1ccccc1`?
DT40 TDP1 CPT: 16µM*; TDP1 cell noCPT: 23µM*; TDP1 inh: 1%; TGFb SMAD3 inh: inconclusive; HepG2 tox: -2%

How did CC(C)CNC(=O)C1(C)CCCN1C(=O)C(C)(C)Oc1ccc(Cl)cc1 (centres undefined) do in these assays?
DT40 TDP1 CPT: inconclusive; TDP1 cell noCPT: 16µM*; IL1B secr inh: 42; TGFb SMAD3 inh: 4%; HepG2 tox: -5%

Results for CNC(=O)[C@H]1O[C@@H](n2cnc3c(NCc4cccc(I)c4)nc(Cl)nc32)[C@H](O)[C@@H]1O ?
DT40 TDP1 CPT: inconclusive; TDP1 cell noCPT: 21µM*!; IL1B secr inh: -89*; TDP1 inh: 10%; TGFb SMAD3 inh: 26%; HepG2 tox: 7%

Results for CC1CC(C)CN(C(=O)c2ccc(NC(=O)c3ccc(=O)[nH]c3)cc2)C1 (centres undefined) ?
DT40 TDP1 CPT: 0%; TDP1 cell noCPT: -23%; IL1B secr inh: 6; TDP1 inh: 1%; TGFb SMAD3 inh: 0%; HepG2 tox: 6%

Results for Cc1ccc(C)c(N2CCN(CCCNC(=O)c3ccc4nc(CCc5ccccc5)oc4c3)CC2)c1 ?
DT40 TDP1 CPT: 3.7µM*; TDP1 cell noCPT: 4.1µM*; TDP1 inh: 3%; TGFb SMAD3 inh: -14%; HepG2 tox: -13%

What do the screens show for `COc1cc(C)c(CN2C[C@H](Sc3nc4ccccc4[nH]3)C[C@H]2C(=O)N(C)C)cc1C`?
DT40 TDP1 CPT: -12%; TDP1 cell noCPT: -30%

How did COc1cc(-c2cc(N)n(S(=O)(=O)c3ccc(F)cc3)n2)cc(OC)c1OC do in these assays?
DT40 TDP1 CPT: 16µM*; TDP1 cell noCPT: 18µM*; IL1B secr inh: 0; TDP1 inh: 5%; TGFb SMAD3 inh: -10%; HepG2 tox: -23%

Results for O=C(Nc1cccc(C(=O)Nc2ccc(F)cc2F)c1)c1ccccc1 ?
DT40 TDP1 CPT: -22%; TDP1 cell noCPT: inconclusive; IL1B secr inh: -11; TGFb SMAD3 inh: 3%; HepG2 tox: -19%

How did CC1(C)CC2CC(C)(CN2C(=O)COC(=O)c2cccc([N+](=O)[O-])c2)C1 (centres undefined) do in these assays?
DT40 TDP1 CPT: inconclusive; TDP1 cell noCPT: -27%; IL1B secr inh: 21; TDP1 inh: 2%; TGFb SMAD3 inh: 7%; HepG2 tox: -1%

Results for O=C1C(Cl)=C(NCCCO)C(=O)c2ccccc21 ?
DT40 TDP1 CPT: 23µM*; TDP1 cell noCPT: 18µM*; IL1B secr inh: 57; TDP1 inh: -1%; TGFb SMAD3 inh: inconclusive; HepG2 tox: -95%

What do the screens show for `CCOc1ccc2[nH]c(=O)c(C(c3nnnn3CC3CCCO3)N3CCc4ccccc4C3)cc2c1` (centres undefined)?
DT40 TDP1 CPT: 16µM*; TDP1 cell noCPT: 23µM*; IL1B secr inh: -24; TDP1 inh: 0%; TGFb SMAD3 inh: -9%; HepG2 tox: -3%

Results for COc1ccccc1CC(=O)c1ccc(OCc2ccccc2)cc1 ?
DT40 TDP1 CPT: inconclusive; TDP1 cell noCPT: inconclusive; IL1B secr inh: -7; TDP1 inh: -20%; TGFb SMAD3 inh: inconclusive; HepG2 tox: -29%

Results for O=C(CSc1nnc(SCc2ccc(Cl)cc2)s1)c1ccc2c(c1)OCO2 ?
DT40 TDP1 CPT: -4%; TDP1 cell noCPT: 2%; IL1B secr inh: -6; TDP1 inh: -5%; TGFb SMAD3 inh: inconclusive; HepG2 tox: -19%

Results for CCOc1ccc2nc(SCC(=O)NNC(=O)c3ccco3)c(C)cc2c1 ?
DT40 TDP1 CPT: -15%; TDP1 cell noCPT: -14%; IL1B secr inh: -2; TDP1 inh: 8%; TGFb SMAD3 inh: 2%; HepG2 tox: -4%

How did O=C(CC(Nc1cccc(Cl)c1Cl)C(=O)O)c1ccccc1 (centres undefined) do in these assays?
DT40 TDP1 CPT: -22%; TDP1 cell noCPT: 12%; IL1B secr inh: 37; TGFb SMAD3 inh: -14%; HepG2 tox: -1%

What do the screens show for `O=C(NCc1ccccc1Cl)C1CCCN(c2ncnc3onc(-c4ccc(F)cc4)c23)C1` (centres undefined)?
DT40 TDP1 CPT: inconclusive; TDP1 cell noCPT: 16µM*; TDP1 inh: 6%; TGFb SMAD3 inh: -22%; HepG2 tox: -28%

What do the screens show for `CCc1ccc(C(C)NC(=O)COC(=O)c2ccc(-n3cnnn3)cc2)cc1` (centres undefined)?
DT40 TDP1 CPT: 9%; TDP1 cell noCPT: 0%; IL1B secr inh: -17; TDP1 inh: 0%; TGFb SMAD3 inh: 25%; HepG2 tox: -1%

What do the screens show for `Cc1ccc(C(=O)CSc2nc3ccccc3c(=O)[nH]2)cc1`?
DT40 TDP1 CPT: 5.8µM*; TDP1 cell noCPT: 8.2µM*; IL1B secr inh: 0; TDP1 inh: 3%; TGFb SMAD3 inh: -5%; HepG2 tox: 0%

How did COC(=O)c1c(NC(=O)C(Cl)Cl)sc2c1C(C(=O)OC)CC2 (centres undefined) do in these assays?
DT40 TDP1 CPT: inconclusive; TDP1 cell noCPT: inconclusive; IL1B secr inh: 0; TDP1 inh: 2%; TGFb SMAD3 inh: 11µM*; HepG2 tox: -72%

How did COc1ccc2cc(CN(CC3COCCO3)S(=O)(=O)c3ccc(Cl)cc3)c(=O)[nH]c2c1 (centres undefined) do in these assays?
DT40 TDP1 CPT: -19%; TDP1 cell noCPT: inconclusive; IL1B secr inh: inconclusive; TDP1 inh: -4%; TGFb SMAD3 inh: 8%; HepG2 tox: -2%

Bioassay records from PubChem.
